Each structure is given as a SMILES string. Results filed as inconclusive are left out. Calls of active or inactive are those of the source. Calls follow the shape of the dose curve; as a rule, active = well fitted curve in the direction sought with a large enough effect; inconclusive = small, poorly fitted or top-dose-only effect, or another doubt; inactive = no such curve, though single readings can be large; an effect the other way counts as inactive or inconclusive.

Ten compounds from PubChem BioAssay (NCATS) can be followed below.

Assay [1] in a line: Quantitative High-Throughput drug screen in 47 multiple myeloma cell lines against the NCATS MIPE library collection: KMM1_JCRB cell viability assay (AID 1918960). Also: nearly all actives have a fitted effect of over 30% in size. The gist of the method: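 CellTiter-Glo luminescence after 48 h exposure gives viability, scaled between DMSO-only (100%) and media-only (0%) controls. Library compounds are pinned onto 500 myeloma cells per well, incubated at 37C with 5% CO2.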

Assay [2] is described as follows: Quantitative High-Throughput drug screen in 47 multiple myeloma cell lines against the NCATS MIPE library collection: Karpas417_ECACC cell viability assay (AID 1918961). The conditions noted are these: Karpas417 myeloma viability, CellTiter-Glo ATP luminescence, 48 h; viability (% of DMSO): at 45.8 µM (top of the series). The gist of the method:
(§1)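 Luminescent ATP measurement with CellTiter-Glo gives viability, scaled between DMSO-only wells (100%) and media-only wells (0%). Cells, 500 per well, faced library compounds for 48 hours at 37C.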

A short description of assay [3]: Quantitative High-Throughput drug screen in 47 multiple myeloma cell lines against the NCATS MIPE library collection: KHM11_PLB cell viability assay (AID 1918962). Also: nearly all actives have a fitted effect of over 35% in size. In outline: (§2)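 qHTS of the MIPE 4.0 collection: 500 myeloma cells/well, 48 h drug exposure at 37C in 5% CO2, then CellTiter-Glo for 5 min at room temperature before luminescence reading.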
A short description of assay [4]: Quantitative High-Throughput drug screen in 47 multiple myeloma cell lines against the NCATS MIPE library collection: JIM3_ECACC cell viability assay (AID 1918963; also: nearly all actives have a fitted effect of over 35% in size). In outline:
as §2

Assay [5] is described as follows: Quantitative High-Throughput drug screen in 47 multiple myeloma cell lines against the NCATS MIPE library collection: JJN3_DSMZ cell viability assay (AID 1918966; also: nearly all actives have a fitted effect of over 50% in size). The gist of the method:
as §2

A short description of assay [6]: Quantitative High-Throughput drug screen in 47 multiple myeloma cell lines against the NCATS MIPE library collection: H1112_PLB cell viability assay (AID 1918967; also: nearly all actives have a fitted effect of over 30% in size). In outline:
as §2

Assay [7] is described as follows: Quantitative High-Throughput drug screen in 47 multiple myeloma cell lines against the NCATS MIPE library collection: Karpas25_ECACC cell viability assay (AID 1918968; also: nearly all actives have a fitted effect of over 35% in size). In outline:
as §2

A short description of assay [8]: Quantitative High-Throughput drug screen in 47 multiple myeloma cell lines against the NCATS MIPE library collection: KMS27_JCRB cell viability assay (AID 1918970). Also: nearly all actives have a fitted effect of over 30% in size. The gist of the method:
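Viability inhibition screen, 48 h compound exposure, luminescent ATP read-out.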

Assay [9] is described as follows: Quantitative High-Throughput drug screen in 47 multiple myeloma cell lines against the NCATS MIPE library collection: KMS12BM_JCRB cell viability assay (AID 1918971). Also: nearly all actives have a fitted effect of over 35% in size. The gist of the method:
(§3)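 Myeloma cell lines, 500 cells per well, exposed to MIPE 4.0 library compounds for 48 h at 37C, 5% CO2. Viability from ATP by CellTiter-Glo luminescence; normalised to DMSO (100%) and media-only (0%) wells.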

Assay [10] in a line: Quantitative High-Throughput drug screen in 47 multiple myeloma cell lines against the NCATS MIPE library collection: KMS12PE_JCRB cell viability assay (AID 1918972). Also: nearly all actives have a fitted effect of over 30% in size. In outline: as §1
Assay [11] is described as follows: Quantitative High-Throughput drug screen in 47 multiple myeloma cell lines against the NCATS MIPE library collection: KMS26_JCRB cell viability assay (AID 1918975). Also: nearly all actives have a fitted effect of over 45% in size. In outline: as §3
A short description of assay [12]: Quantitative High-Throughput drug screen in 47 multiple myeloma cell lines against the NCATS MIPE library collection: NCIH929_DSMZ cell viability assay (AID 1918978). Also: nearly all actives have a fitted effect of over 35% in size. The gist of the method:
(§4)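 qHTS format: cells plated (500/well), pin-dosed with MIPE 4.0 compounds, kept 48 h at 37 °C. Readout was CellTiter-Glo luminescence, median RLU.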

Assay [13] is described as follows: Quantitative High-Throughput drug screen in 47 multiple myeloma cell lines against the NCATS MIPE library collection: OCIMY1_PLB cell viability assay (AID 1918979). Also: nearly all actives have a fitted effect of over 35% in size. The gist of the method: as §4
Assay [14] in a line: Quantitative High-Throughput drug screen in 47 multiple myeloma cell lines against the NCATS MIPE library collection: MM1S_ATCC cell viability assay (AID 1918980). Also: nearly all actives have a fitted effect of over 45% in size. In outline:
as §4

Assay [15] in a line: Quantitative High-Throughput drug screen in 47 multiple myeloma cell lines against the NCATS MIPE library collection: INA6_PLB cell viability assay (AID 1918965; also: nearly all actives have a fitted effect of over 55% in size). In outline:
as §1

Assay [16] can be described thus: Quantitative High-Throughput drug screen in 47 multiple myeloma cell lines against the NCATS MIPE library collection: MMM1_PLB cell viability assay (AID 1918976). Also: nearly all actives have a fitted effect of over 35% in size. In outline: as §4
Assay [17] can be described thus: Quantitative High-Throughput drug screen in 47 multiple myeloma cell lines against the NCATS MIPE library collection: MOLP8_DSMZ cell viability assay (AID 1918977). Also: nearly all actives have a fitted effect of over 45% in size. The gist of the method:
as §4

The nature of assay [18]: Quantitative High-Throughput drug screen in 47 multiple myeloma cell lines against the NCATS MIPE library collection: KMS20_JCRB cell viability assay (AID 1918973). Also: nearly all actives have a fitted effect of over 45% in size. The gist of the method:
as §2

Assay [19] is described as follows: Quantitative High-Throughput drug screen in 47 multiple myeloma cell lines against the NCATS MIPE library collection: KMS21BM_JCRB cell viability assay (AID 1918974). The conditions noted are these: ATP luminescence, 48 h; viability: at 45.8 µM (top of the series) unless noted. The gist of the method: as §2
Assay [20] in a line: Quantitative High-Throughput drug screen in 47 multiple myeloma cell lines against the NCATS MIPE library collection: JIM1_ECACC cell viability assay (AID 1918964). In outline:
as §2
Potency is read from the fitted curve at half-maximal effect.

As to `Clc1ccc2ncc(-c3cccc(NC4CNC4)n3)n2c1`, the Potency was 2.35 µM (active) in [1]; 8.33 µM (active) in [3]; 14.8 µM (active) in [4]; 16.6 µM (active) in assay [5]; 11.8 µM (active) in [6]; 26.4 µM (active) in assay [7]. Also, the Potency in assay [9] is 23.5 µM (active); in assay [10], 5.9 µM (active); in [11] it was 23.5 µM (active); in assay [12], 20.9 µM (active); in assay [13], 20.9 µM (active); in assay [14] it was 5.26 µM (active). The Potency entry in [2] and in assay [8] was “inactive” in each case.

`O=C(NCCS(=O)(=O)c1ccc(C(F)(F)F)cn1)c1ccc(Cl)cc1`: the Potency result in assay [1], in assay [3], in [4], in [15], in [5] and in assay [6] was “inactive” in each case. The Potency result in assay [7], in assay [10], in assay [16], in assay [17], in [12] and in [13] was “inactive” throughout. For the same compound, the Potency in assay [2] and in assay [9] was 0.0235 µM (active) in each case.

For the compound `CC(C)CC(=O)Nc1n[nH]c2c1CN(C(=O)C1CCN(C)CC1)C2(C)C`, the Potency in assay [1] is 1.18 µM (active); in assay [2], 0.526 µM (active); in [3], 1.18 µM (active); in [4], 0.833 µM (active); in assay [15], 0.296 µM (active); in assay [5], 2.09 µM (active). Besides, the Potency was 3.32 µM (active) in [6]; 1.87 µM (active) in [7]; 1.18 µM (active) in [8]; 1.66 µM (active) in assay [9]; 2.35 µM (active) in [10]; 1.05 µM (active) in assay [18]. Further, the Potency in assay [19] is 0.0296 µM (active); in assay [11], 3.32 µM (active); in assay [16], 4.69 µM (active); in assay [17], 0.418 µM (active); in assay [12], 0.743 µM (active); in assay [13], 16.6 µM (active). Besides, the Potency in assay [14] was 0.0662 µM (active).

Regarding `COc1cc(C(=O)N2CCC(N3CCN(C)CC3)CC2)ccc1Nc1ncc2c(n1)N(C)c1ccccc1C(=O)N2C`, the Potency in assay [1] was 1.66 µM (active); in [2], 2.09 µM (active); in [3], 7.43 µM (active); in [4], 14.8 µM (active); in assay [5] it was 3.72 µM (active); in assay [7], 11.8 µM (active). Moreover, the Potency in assay [9] was 1.87 µM (active); in assay [10], 1.66 µM (active); in [18], 13.2 µM (active); in assay [11] it was 1.66 µM (active); in [12], 4.18 µM (active); in [13], 7.43 µM (active). The Potency in assay [14] is 6.62 µM (active).

Regarding `c1nc2nc(Nc3ccc(N4CCOCC4)cc3)nc(NC3CCCCC3)c2[nH]1`, the Potency was 4.69 µM (active) in [1]; 0.743 µM (active) in assay [2]; 14.8 µM (active) in assay [3]; 3.72 µM (active) in assay [4]; 2.96 µM (active) in [15]; 18.7 µM (active) in assay [5]. The Potency in assay [6] is 5.9 µM (active); in [7], 5.26 µM (active); in assay [8], 5.9 µM (active); in assay [9] it was 20.9 µM (active); in assay [10], 1.66 µM (active); in [18], 4.69 µM (active). Further, the Potency was 10.5 µM (active) in assay [16]; 8.33 µM (active) in [17]; 3.72 µM (active) in assay [12]; 16.6 µM (active) in assay [13]; 5.9 µM (active) in assay [14].

Take `O=C(C=Cc1c(C(=O)O)[nH]c2cc(Cl)cc(Cl)c12)Nc1ccccc1`: the Potency entry in assay [1], in assay [2], in assay [4], in assay [20], in [15] and in [5] was “inactive” each time. The Potency entry in assay [6], in assay [8], in assay [9], in assay [10], in [18] and in [11] was “inactive” each time. Besides, the Potency result in [12], in assay [13] and in assay [14] was “inactive” throughout.

For `CN1CCN(Cc2ccc(NC(=O)Nc3ccc(Oc4cc(NC(=O)C5CC5)ncn4)cc3)cc2C(F)(F)F)CC1`, the Potency entry in assay [1], in assay [2] and in [10] was “inactive” each time. Further, the Potency in assay [3] is 0.132 µM (active); in assay [4] it was 0.148 µM (active); in assay [15], 0.132 µM (active); in [5], 0.264 µM (active); in [6] it was 0.148 µM (active); in assay [7], 0.118 µM (active). Also, the Potency in [9] was 0.469 µM (active); in [18], 0.132 µM (active); in assay [11], 0.418 µM (active); in assay [16], 0.372 µM (active); in [12], 0.132 µM (active); in assay [13], 1.18 µM (active). In addition, the Potency in assay [14] was 0.332 µM (active).

As for `COc1cc(-c2nn(C3CCC(N4CCN(C(C)=O)CC4)CC3)c3ncnc(N)c23)ccc1NC(=O)c1cc2ccccc2n1C` (configuration not stated), the Potency in assay [1] was 0.372 µM (active); in assay [4] it was 2.35 µM (active); in assay [20], 0.235 µM (active); in assay [15] it was 2.96 µM (active); in [5], 7.43 µM (active); in assay [6] it was 0.0833 µM (active). In addition, the Potency in [9] was 10.5 µM (active); in [11], 14.8 µM (active); in assay [17] it was 10.5 µM (active); in assay [13] it was 7.43 µM (active). Also, in [2], the Potency entry is “inactive”.

With `O=C(O)c1ccc2c(c1)nc(Nc1cccc(Cl)c1)c1ccncc12`, the Potency was 4.69 µM (active) in assay [1]; 0.935 µM (active) in assay [2]; 5.9 µM (active) in assay [3]; 6.62 µM (active) in [20]; 1.66 µM (active) in [15]; 9.35 µM (active) in assay [5]. In addition, the Potency in assay [6] was 6.62 µM (active); in assay [7], 2.64 µM (active); in assay [8], 1.66 µM (active); in [9], 10.5 µM (active); in assay [10], 5.26 µM (active); in [19] it was 3.32 µM (active). The Potency in assay [16] was 14.8 µM (active); in assay [17] it was 10.5 µM (active); in [12], 3.72 µM (active); in assay [13] it was 18.7 µM (active); in assay [14] it was 6.62 µM (active).

Regarding `NC(=O)c1c(OCc2c(F)cc(Br)cc2F)nsc1NC(=O)NCCCCN1CCCC1`, the Potency result in [1], in [2] and in [8] was “inactive” in each case. For the same compound, the Potency in [3] was 9.35 µM (active); in [4], 26.4 µM (active); in assay [5], 20.9 µM (active); in assay [6], 16.6 µM (active); in [7] it was 8.33 µM (active); in [9], 18.7 µM (active). Besides, the Potency was 7.43 µM (active) in assay [18] and 9.35 µM (active) in [12].
